# From PubChem BioAssay (NCATS)
# Records with an inconclusive call do not appear. Where a call stands in place of a potency, no number is given. Calls of active or inactive are those of the source. Calls follow the shape of the dose curve; as a rule, active = well fitted inhibition curve with a large enough effect; inconclusive = small, poorly fitted or top-dose-only effect; inactive = flat fitted curve, though single readings scatter.
# Assay: P-glycoprotein substrates identified in KB-8-5-11 adenocarcinoma cell line, qHTS therapeutic library screen (AID 1346987); also: nearly all actives have a fitted effect of over 65% in size
# Details: KB-8-5-11 (P-gp overexpressing) viability, CellTiter-Glo, 72 h; series mostly up to 44.5 µM
# Outline: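 P-gp-mediated resistance screen: KB-8-5-11 cells treated 72 h with compounds in dose-response. CellTiter-Glo viability.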
SMILES,Potency,"activity change, negative = cytotoxicity",outcome
C[C@@H]1O[C@@H](OC[C@H]2O[C@@H](OCc3ccccc3)[C@H](O)[C@@H](O)[C@@H]2O)[C@H](O)[C@H](O)[C@H]1O,inactive,,
COC1OC(O)C2(CCC3(O2)C(C)CC2OC(=O)C4(C)CCCC3(C)C24)C1O (centres undefined),inactive,,
O=C(O)c1ccnc(-c2cc(C(=O)NCCc3ccccc3)ccn2)c1,inactive,,
O=C(O)c1cc(O[C@@H]2O[C@H](CO)[C@@H](O)[C@H](O)[C@H]2O)ccc1O,inactive,,
CC(=O)O[C@H]1C[C@@]2(C)[C@@H](CC[C@H]3[C@@]4(C)C=CC(=O)[C@@H](C)[C@@H]4[C@H](OC(C)=O)C(=O)[C@@]32C)/C1=C(\CCC=C(C)C)C(=O)O,inactive,,
O=C1NC(=O)/C(=C/c2cccc(C(F)(F)F)c2)S1,inactive,,
CC1=C[C@@H]2[C@H]3[C@@H]4O[C@@](C)(CC[C@H]4O)[C@H]3CC(=O)[C@]23C(=O)N[C@@H](CC(C)C)[C@@H]3[C@@H]1C,inactive,,
C=C1Cc2c(Cl)cc3[nH]c4c5c3c2[C@@]2(O)[C@@H]1C[C@@H]2C(C)(C)O[C@H]5C1CC[C@@]2(O)[C@@]35O[C@@H]3[C@H]3OC(C)(C)[C@H]3O[C@H]5CC[C@]2(C)[C@@]41C (some centres undefined),inactive,,
COc1ccc(C2OCC3C(c4cc(OC)c5c(c4)OCO5)OCC23)cc1OC (centres undefined),inactive,,
C[C@@H]1O[C@@H](O[C@H]2[C@H](O)[C@@H](O[C@@H]3O[C@H](CO)[C@H](O)[C@H](O)[C@H]3O)[C@H](O[C@H]3CC[C@@]4(C)C(CC[C@]5(C)C4CC=C4[C@@H]6CC(C)(C)CC[C@]6(C(=O)O[C@@H]6O[C@H](CO)[C@@H](O)[C@H](O)[C@H]6O)CC[C@]45C)C3(C)C)O[C@@H]2C(=O)O)[C@H](O)[C@H](O)[C@H]1O (some centres undefined),,2.63% [at 9.29 µM] (inactive),
CC(C(=O)Nc1cc(C#N)ccc1CCCC(=O)O)c1ccc(F)c2ccccc12 (centres undefined),inactive,,
C[C@@H]1C(=O)O[C@H]2[C@H]1CC[C@@]1(C)C(=O)C=C[C@@](C)(O)[C@H]21,inactive,,
Cc1cn(-c2cc(NC(=O)c3ccc(C)c(Nc4nccc(-c5cnccn5)n4)c3)cc(C(F)(F)F)c2)cn1,inactive,,
O=C(Cc1ccc(Cl)cc1)Nc1cnccc1C(=O)O,inactive,,
C[C@H]1[C@H](C)CC[C@]2(C(=O)OC3OC(CO)C(O)C(O)C3O)CC[C@]3(C(=O)O)C(=CCC4[C@@]5(C)CC[C@H](O[C@@H]6O[C@@H](C)[C@H](OC7OC(CO)C(O)C(O)C7O)[C@@H](O)[C@H]6O)C(C)(C)C5CC[C@]43C)[C@H]12 (some centres undefined),,-1.84% [at 9.29 µM] (inactive),
Oc1ccccc1-c1cc(-c2ccccc2F)[nH]n1,inactive,,
C=C1CCC2[C@](C)(CO)CCC[C@@]2(C)[C@@H]1CCC1=CCOC1=O (some centres undefined),inactive,,
C[C@@H]1O[C@@H](O[C@H]2[C@H](OC(=O)[C@]34CCC(C)(C)C[C@H]3C3=CCC5[C@@]6(C)CC[C@H](O[C@@H]7O[C@H](CO[C@@H]8OC[C@H](O)[C@H](O)[C@H]8O)[C@@H](O)[C@H](O)[C@H]7O)C(C)(C)C6CC[C@@]5(C)[C@]3(C)C[C@H]4O)OC[C@@H](O)[C@@H]2O)[C@H](O)[C@H](O[C@@H]2OC[C@](O)(CO)[C@H]2O)[C@H]1O[C@@H]1OC[C@H](O)[C@H](O[C@@H]2OC[C@@H](O)[C@H](O)[C@H]2O)[C@H]1O (some centres undefined),,5.27% [at 9.29 µM] (inactive),
CC1=CC(=O)CC(C)(C)C1CCC(C)O[C@@H]1O[C@H](CO)[C@@H](O)[C@H](O)[C@H]1O (some centres undefined),inactive,,
CC1=C2C(=O)C=C(CO)C2C2OC(=O)C(CS(=O)(=O)O)C2C(OC(=O)Cc2ccc(O)cc2)C1 (centres undefined),inactive,,

SMILES,Potency,"activity change, negative = cytotoxicity",outcome
COC(=O)c1ccccc1O[C@@H]1O[C@H](CO[C@@H]2OC[C@@H](O)[C@H](O)[C@H]2O)[C@@H](O)[C@H](O)[C@H]1O,inactive,,
COc1cc(C(C)=O)ccc1O[C@@H]1O[C@H](CO)[C@@H](O)[C@H](O)[C@H]1O,inactive,,
CC(C)(O)/C=C/C(=O)[C@](C)(O)[C@H]1[C@H](O)C[C@@]2(C)[C@@H]3CC=C4[C@@H](C=C(O[C@@H]5O[C@H](CO)[C@@H](O)[C@H](O)[C@H]5O)C(=O)C4(C)C)[C@]3(C)C(=O)C[C@]12C,inactive,,
CC(C)C[C@H](NC(=O)[C@@H]1O[C@H]1C(=O)O)C(=O)NCCCCN=C(N)N,inactive,,
COc1ccc(-n2c(SCC#N)nc3sc4c(c3c2=O)CCCC4)cc1,inactive,,
C/C=C/C=C/C=C/C(=O)OC1C=C2C(O)OC(=O)[C@]2(O)[C@@]2(C)CCCC(C)(C)[C@H]12 (some centres undefined),inactive,,
CC(=O)OC[C@]12[C@H](OC(C)=O)[C@H](OC(=O)c3ccccc3)[C@@H]3[C@@H](OC(C)=O)[C@]1(OC3(C)C)[C@H](C)C[C@H](OC(=O)c1ccccc1)[C@@H]2OC(=O)c1ccccc1,inactive,,
COC(=O)C(CC1(OC(=O)C(C)C)c2ccccc2N2C(=O)C(C)(C)N(O)C21)n1cnc2ccccc2c1=O (centres undefined),inactive,,
CC1C2=CC(=O)OC2(O)CC2C1C(O)CC1C(C)(CO)CCCC21C (centres undefined),inactive,,
NC(=O)c1ccc(F)c2c1C[C@@H](N(C1CCC1)C1CCC1)CO2,inactive,,
CCC(CC)CC1(C(=O)Nc2ccccc2SC(=O)C(C)C)CCCCC1,inactive,,
On1ncc(C2CCNCC2)c1-c1cccc(-c2ccccc2)c1,inactive,,
CC1OC(O[C@@H]2[C@H](O)[C@@H](OC3OC(CO)C(O)C(O)C3O)[C@H](OC(=O)[C@]34CCC(C)(C)C[C@H]3C3=CCC5[C@@]6(C)CC[C@H](O[C@@H]7O[C@H](C(=O)O)[C@@H](O)[C@H](O[C@@H]8OC[C@@H](O)[C@H](O)[C@H]8O)[C@H]7O[C@@H]7O[C@H](CO)[C@H](O)[C@H](O)[C@H]7O)[C@@](C)(C=O)C6CC[C@@]5(C)[C@]3(C)C[C@H]4O)O[C@@H]2C)C(O)C(O)C1OC1OCC(O)C(O)C1O (some centres undefined),,,inactive [at 5.11 µM]
NC(=O)NCCCC(NC(=O)Cc1ccccc1)C(=O)O (centres undefined),inactive,,
Cn1nccc1-c1ccccc1Oc1ccc(S(=O)(=O)Nc2nccs2)cc1C#N,inactive,,
C/C=C(\C)C(=O)OC[C@H]1O[C@@H](O[C@H]2[C@@H](O[C@H]3O[C@H](COC(=O)/C(C)=C/C)[C@@H](O)[C@H](O)[C@H]3O[C@@H]3O[C@H](CO)[C@@H](O)[C@H](OC(=O)/C(C)=C/C)[C@H]3O)O[C@H](COC(=O)/C(C)=C/C)[C@@H](O)[C@@H]2O)[C@H](O)[C@@H](O)[C@@H]1O,,,inactive [at 9.29 µM]
COc1cc(C(CO)CO[C@@H]2O[C@H](CO)[C@@H](O)[C@H](O)[C@H]2O)ccc1O (some centres undefined),inactive,,
C[C@]12CCC[C@](C)(C(=O)O)C1[C@@H](O)[C@@H](O)C13CC(CCC12)C(CO)(O[C@@H]1O[C@H](CO)[C@@H](O)[C@H](O)[C@H]1O)C3 (some centres undefined),inactive,,
COC(=O)C1(O)C(OC(C)=O)CCC2C3(CC(c4ccoc4)OC3=O)C(C)=CCC21C(=O)OC (centres undefined),inactive,,
